From the supplement of paper PMC10981050
Values joined by “and” are separate entries in the source; they are usually repeats but may differ in a detail not shown here. Equal values may be shown once. Where a name gives a salt, the structure may show the parent alone.

How the values were obtained:
Assay in all cases: cell viability relative to vehicle control; higher = less cytotoxic
Conditions in all cases: 10 µM
[1] = system: K562
How it was run: (§1)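 CRISPR-edited mutant clones and isogenic wild-type clones from four leukaemia lines were screened against Selleck bioactive, kinase and epigenetic probe libraries, with identity-inconsistent compounds excluded. Each compound was acoustically dispensed at a single 10 µM dose into 384-well plates holding 2000 cells in 50 µL medium per well. After 48 h the supernatant was removed and CellTiter-Glo luminescence was read. Viability was expressed as percent of the on-plate vehicle control and analysed in Genedata Screener.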

[2] = system: MARIMO
How it was run: as §1

[3] = system: MOLM14
How it was run: as §1

[4] = system: OCI-AML2
How it was run: as §1

Compound	cell viability ([1]; SRSF2 genotype: SRSF2 P95H/wt)	cell viability ([1]; SRSF2 genotype: SRSF2 wt/wt) [%]	cell viability ([2]; SRSF2 genotype: SRSF2 P95H/wt) [%]	cell viability ([2]; SRSF2 genotype: SRSF2 wt/wt) [%]	cell viability ([3]; SRSF2 genotype: SRSF2 P95H/wt) [%]	cell viability ([3]; SRSF2 genotype: SRSF2 wt/wt) [%]	cell viability ([4]; SRSF2 genotype: P95H/wt) [%]	cell viability ([4]; SRSF2 genotype: wt/wt) [%]
Oc1c(F)cc(-c2cnccc2-c2ccc(N3CCOCC3)cc2)cc1F	101% and 106%	105	97.5	92.6	75.5	104	120	103
Cn1cc(CNCC2CCN(c3ncc(C(=O)NO)cn3)CC2)c2ccccc21	1.34% and 13.5%	3	7.96	11.5	0.72	0.54	1.8	2.84
OCC1OC(OC2OC(CO)C(O)C(O)C2O)C(O)C(O)C1O [D-(+)-Trehalose Anhydrous]	109% and 105%	114	111	99.1	107	107	99.6	102
C/C=C(/C)C(=O)O[C@H]1Cc2cc3ccc(=O)oc3cc2OC1(C)C [Decursinol angelate]	83.2% and 91.7%	81.8	75	82.4	83.1	89.4	71.1	77.8
O=C1C(Cl)=C(N2CCOCC2)C(=O)N1c1ccc(Cl)c(Cl)c1	97.9% and 96%	97.4	88.2	109	87	94	83.3	96.4
CO/N=C(\C(=O)N[C@@H]1C(=O)N2C(C(=O)[O-])=C(C[n+]3ccn4ncccc43)CS[C@H]12)c1nsc(N)n1 [Cefozopran hydrochloride]	108% and 99.3%	101	100	114	99.4	106	95.2	95.9
O=C(O)/C=C/c1ccc(Cn2ccnc2)cc1 [Ozagrel HCl]	97.6%	96.3	92.8	109	98.8	103	92.6	105
Fc1ccc2c(/C=C/c3nn[nH]n3)c[nH]c2c1	100% and 102%	98.6	104	102	94.2	96.3	102	108
CC(OC(=O)OC1CCCCC1)OC(=O)C1=C(CSc2nnnn2CCN(C)C)CS[C@@H]2[C@H](NC(=O)Cc3csc(N)n3)C(=O)N12 (stereo partly drawn) [Cefotiam Hexetil Hydrochloride]	105% and 98.2%	93.7	87.5	94.9	89.9	94.3	90	93.8
O=C(O)CCCCC(CCSCc1ccccc1)SCc1ccccc1 (stereo not drawn)	106% and 104%	100	99.6	111	100	103	94.6	112
CCCOc1ccc(C(=O)OCCN(CC)CC)cc1N [Proparacaine HCl]	99.7% and 99.3%	99.5	103	104	99.1	99.7	90.2	103
CCNC(=O)Nc1ccc(-c2nc(N3CCOC[C@@H]3C)c3c(n2)C(C)(C)S(=O)(=O)C3)cc1	40% and 38.6%	34.4	56.9	51	33.5	26.9	29.6	32
CC(C)(C)S(=O)(=O)c1ccc2nccc(Nc3n[nH]c4ccc(F)cc34)c2c1	91.4% and 95.8%	98.8	92.8	99.5	88	95.6	88.9	86.2
CCCCCCCCCCC[C@@H](C[C@@H]1OC(=O)[C@H]1CCCCCC)OC(=O)[C@H](CC(C)C)NC=O [Orlistat (Alli, Xenical)]	75.8% and 85.2%	76.8	41.8	64.9	75.3	73.4	49.6	86.8
CN(C)CCc1c[nH]c2ccc(Cn3cncn3)cc12 [Rizatriptan Benzoate (Maxalt)]	86.7% and 84.6%	84.2	76.2	82.7	86.7	85.6	92.7	83.5
O=C1C(c2[nH]c3ccc(S(=O)(=O)O)cc3c2O)=Nc2ccc(S(=O)(=O)O)cc21 [Indigo carmine]	98.1% and 93.6%	94.2	94.5	106	83.1	99.5	79.9	84
CCCCN1CCCCC1C(=O)Nc1c(C)cccc1C (stereo not drawn) [Bupivacaine hydrochloride (Marcain)]	92% and 102%	98.8	97.7	103	98.5	102	100	104
COC1CCN(C(=O)c2cc(Cc3n[nH]c(=O)c4ccccc34)ccc2F)CC1	78.6% and 83.8%	86	81.5	97.1	57.9	34.7	51.2	62.1
Cc1ccc(S(=O)(=O)n2c(N)nc3ccccc32)cc1	95.4% and 101%	97.9	102	104	102	104	98.3	97.2
C=C(C)[C@@H]1CC[C@]2(C=O)CC[C@]3(C)[C@H](CC[C@@H]4[C@@]5(C)CC[C@H](O)C(C)(C)[C@@H]5CC[C@]43C)[C@@H]12 [Betulinicaldehyde]	101% and 97.2%	102	95.1	94.2	103	98	94.5	92
c1ccc2occc2c1 [2,3-Benzofuran]	105% and 91%	99.1	93.7	107	98.4	105	90.6	98.6

Compound	cell viability ([1]; SRSF2 genotype: SRSF2 P95H/wt)	cell viability ([1]; SRSF2 genotype: SRSF2 wt/wt) [%]	cell viability ([2]; SRSF2 genotype: SRSF2 P95H/wt) [%]	cell viability ([2]; SRSF2 genotype: SRSF2 wt/wt) [%]	cell viability ([3]; SRSF2 genotype: SRSF2 P95H/wt) [%]	cell viability ([3]; SRSF2 genotype: SRSF2 wt/wt) [%]	cell viability ([4]; SRSF2 genotype: P95H/wt) [%]	cell viability ([4]; SRSF2 genotype: wt/wt) [%]
CCn1cc(C(=O)O)c(=O)c2ccc(C)nc21 [Nalidixic acid (NegGram)]	96.8% and 104%	106	107	101	105	109	104	91.1
CCCc1cc(-c2nc(-c3ccc(C)cc3)cs2)ccn1 [Fatostatin]	22.9% and 30.5%	39	46.2	36	51.6	35.5	34.2	35.4
CC(=O)OC1CC2(C)C(CC(O)C3C4(C)CCC(O)C(C)C4CCC32C)C1=C(CCC=C(C)C)C(=O)O (stereo not drawn) [Fusidine]	96.3% and 99.9%	89.4	97.5	98	98.9	96.8	94.2	99.2
CC(=O)OCc1ccccc1 [Benzyl acetate]	103% and 94.2%	100	96.5	105	97	107	98.3	98.4
NS(N)(=O)=O [Sulfamide]	104% and 96%	108	98.6	103	102	107	98.4	108
CC12CCC(O)CC1=CCC1C2CCC2(C)C(C(O)CC(O)(C(F)(F)F)C(F)(F)F)CCC12 (stereo not drawn)	86.1% and 93.4%	98.3	97	90.3	76.7	91.8	71.3	76.3
CCOC(=O)C1=C(C)NC(C)=C(C(=O)OCC)C1c1ccccc1/C=C/C(=O)OC(C)(C)C [Lacidipine (Lacipil, Motens)]	51% and 64.8%	53.2	53.8	40.3	49.7	39.8	44	42.9
NC(=O)c1cccnc1 [Nicotinamide (Vitamin B3)]	106% and 112%	113	107	103	105	104	104	111
COC(c1ccccc1)(c1ccccc1)[C@H](Oc1nc(C)cc(C)n1)C(=O)O [Ambrisentan]	103% and 96.5%	98.8	95.2	109	102	103	102	105
Cc1ncc([N+](=O)[O-])n1C [Dimetridazole]	106% and 99.5%	105	109	106	99.1	103	105	109
CN(C)c1ccc2nc3c(C(=O)O)cc(=O)c(O)c-3oc2c1 [Gallocyanine]	84.7% and 76.8%	77.7	82.6	87.4	85.3	86.2	84	78.8
O=C(O)c1cc(=O)[nH]c(=O)[nH]1 [Orotic acid (6-Carboxyuracil)]	104% and 95.1%	96.6	91.1	101	95.3	95.2	95.2	96.5
Cc1ccc(C(=O)Cn2c3c(sc2=N)CCCC3)cc1	88.9% and 94.2%	91.3	81.4	93.8	84	96.9	83.9	92.3
Cc1nc(Nc2cnn(C3CCNCC3)c2)nc2c1N(C)C(=O)c1cc3ccccc3cc1N2C	56% and 67.5%	60.7	50.7	63.7	15.9	5.53	19.2	22
CC[C@@]1(O)C(=O)OCc2c1cc1n(c2=O)Cc2cc3cc(O)ccc3nc2-1 [10-Hydroxycamptothecin]	8.49% and 21.1%	9.32	4.98	3.83	0.7	0.58	0.54	1.46
C=C[C@@](C)(/C=C/c1ccc(O)cc1)CCC=C(C)C [Bakuchiol]	98.5% and 98.7%	95.3	87.8	83	87.3	90.1	83.1	81.6
C[C@H](CCC(=O)O)[C@H]1CC[C@H]2[C@@H]3CC[C@@H]4C[C@H](O)CC[C@]4(C)[C@H]3CC[C@]12C [Lithocholic acid]	102% and 101%	101	106	113	98.9	104	107	112
CC(C)OC(=O)CCC/C=C\C[C@@H]1[C@@H](/C=C/C(F)(F)COc2ccccc2)[C@H](O)C[C@@H]1O [Tafluprost]	85.8% and 90.8%	92.1	85	96.2	89.3	97.7	90.6	95
OC(CN1CCN(c2cccc(Cl)c2)CC1)C(c1ccccc1)c1ccccc1 (stereo not drawn)	84.9% and 91.9%	91.3	84.2	90.6	86.9	94.5	86.9	89.1
C[C@@](Cc1ccc(O)c(O)c1)(NN)C(=O)O [Carbidopa]	103% and 92.2%	101	92.1	98.2	93.3	98.4	93.9	107
